Bioassay records as filed in PubChem BioAssay.
Compounds with a hit are over-represented: about 2.2% of the library has one in this group of screens.
KKLEB cytotox – cytotoxicity in KKLEB CF airway cells, primary screen, cytotoxicity control for CF NF-kB inhibitor project, cell-based, uHTS, fluorescence assay plates; AID 602141, 2011; 360,000 compounds, 0.36% hits; activity change (cytotoxicity), % at 5 µM; KKLEB CF airway cells viability, ATPlite luminescence, overnight; hits give low values; cells stimulated with P. aeruginosa culture filtrate;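 active means corrected activity change at or below -50% at 5 µM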
iPSC survival up – enhancers of single-cell hiPSC survival, primary screen, ATPlite luminescence | 100% = ROCK inhibitor wells, 0% = DMSO | survival enhancement, % at 20 µM | 360,000 compounds, 0.044% hits | AID 602274, 2012; in the data active means survival enhancement above about 18%;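 further: cells exposed to compounds for 16 hours before the ATP read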
HIF-2a inh – HIF-2a reporter inhibitors, primary screen, luminescence, 786-0 RCC cells | 360,000 compounds, 0.72% hits | inhibition, % at 18.8 µM | 786-0 RCC cells HIF-2a reporter, luciferase luminescence, overnight | AID 624352, 2012;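 active means inhibition of the luminescence signal of 40% or more relative to plate controls, in a single-dose primary screen at 18.75 µM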
CF NFkB inh – inhibitors of PAF-induced NF-kB signaling, primary screen, cell-based, GFP fluorescence, uHTS. KKLEB NF-kB-GFP reporter, GFP fluorescence overnight. inhibition, % at 5 µM. 360,000 compounds, 0.86% hits. AID 588850, 2011;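 active means at least 50% inhibition at 5 µM, scaled per plate between neutral and stimulator controls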;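 further: PAF is a Pseudomonas aeruginosa culture filtrate used as stimulus; plate controls were PAF-stimulated DMSO wells for no effect and unstimulated DMSO wells for full effect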
PPC-1+TRAIL kill – compounds killing PPC-1 cancer cells with TRAIL present, primary screen, TRAIL potentiator project, ATPLite luminescence, uHTS; PPC-1 cells + TRAIL, ATPLite viability luminescence; 220,000 compounds, 0.41% hits; AID 1443, 2008; cell killing (% activity), % at 4 µM or 5 µM;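 active means cell killing above 50% in the first pass at 4 µM, then a duplicate retest at 5 µM averaging 50% or more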;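 further: plate controls were cells with TRAIL plus DMSO for no effect and medium-only wells lacking cells for full effect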
TRAIL sens C8 – viability loss with TRAIL in NB7+C8 cells, primary screen, TRAIL sensitizer project, cell-based, ATPlite luminescence | inhibition (viability loss, TRAIL sensitization), % at 10 µM | 360,000 compounds, 1% hits;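 active means compounds causing at least 50% loss of cell viability in the single-dose screen, relative to plate controls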
CF NFkB conf – inhibitors of PAF-induced NF-kB signaling, retest, confirmation, cell-based, GFP fluorescence, single concentration | shares compounds with CF NFkB inh | KKLEB CF airway cells, overnight | inhibition, % at 5 µM | 1,300 compounds, 64% hits | AID 602472, 2012; in the data active means inhibition above about 40%;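 further: stimulus PAF is a Pseudomonas aeruginosa filtrate and not platelet activating factor; plate controls were DMSO wells with stimulus for no effect and unstimulated DMSO wells for full effect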
Mdm2 MdmX conf – retested Mdm2-MdmX interaction blockers, confirmation, cell-based, luminescence, single concentration, set 2; shares compounds with HIF-2a inh; SaOS-2 split-luciferase Mdm2/MdmX complementation; inhibition, % at 8 µM; 740 compounds, 99% hits; AID 504601, 2011;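 active means mean inhibition of the luminescence signal across two replicates at or above 26 percent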
Target sequence (O15151 whole entry, looked up): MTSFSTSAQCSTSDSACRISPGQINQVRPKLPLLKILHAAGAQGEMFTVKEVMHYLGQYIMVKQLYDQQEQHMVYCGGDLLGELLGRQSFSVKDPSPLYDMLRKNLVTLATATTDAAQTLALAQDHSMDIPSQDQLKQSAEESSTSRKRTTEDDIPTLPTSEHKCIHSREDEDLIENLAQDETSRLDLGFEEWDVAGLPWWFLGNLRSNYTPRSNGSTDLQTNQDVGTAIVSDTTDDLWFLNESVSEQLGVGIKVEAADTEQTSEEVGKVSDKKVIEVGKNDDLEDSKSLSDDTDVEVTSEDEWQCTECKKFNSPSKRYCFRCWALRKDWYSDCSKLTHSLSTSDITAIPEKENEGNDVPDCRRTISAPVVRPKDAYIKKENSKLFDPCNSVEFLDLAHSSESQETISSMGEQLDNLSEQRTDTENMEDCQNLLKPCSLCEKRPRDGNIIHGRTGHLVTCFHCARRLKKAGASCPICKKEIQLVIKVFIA
Target sequence (Q00987 whole entry, looked up): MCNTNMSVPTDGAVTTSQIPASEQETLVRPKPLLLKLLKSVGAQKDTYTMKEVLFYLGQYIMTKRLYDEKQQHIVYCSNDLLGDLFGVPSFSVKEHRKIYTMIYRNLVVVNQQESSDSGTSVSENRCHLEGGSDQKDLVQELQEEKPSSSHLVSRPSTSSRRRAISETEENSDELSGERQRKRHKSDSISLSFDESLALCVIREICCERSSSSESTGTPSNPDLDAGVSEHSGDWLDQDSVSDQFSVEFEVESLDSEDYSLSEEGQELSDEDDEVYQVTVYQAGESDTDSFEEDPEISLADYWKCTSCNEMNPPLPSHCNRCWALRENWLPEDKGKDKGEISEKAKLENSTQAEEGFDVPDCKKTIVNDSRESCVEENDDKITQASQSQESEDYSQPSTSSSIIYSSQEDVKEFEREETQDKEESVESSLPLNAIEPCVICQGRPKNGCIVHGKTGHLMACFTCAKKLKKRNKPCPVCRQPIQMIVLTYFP
HIF-2a inh conf – HIF-2a reporter inhibitor retest, confirmation, luminescence, 786-0 RCC cells. HIF-2a luciferase reporter luminescence, overnight. inhibition, % at 18.8 µM. shares compounds with HIF-2a inh. 1,800 compounds, 56% hits;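 active means mean inhibition across four replicates of at least 40 percent at the single tested concentration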
HIF-1a cs – HIF-1a luciferase reporter signal reduction – MiaPaCa-2 cells, single concentration, counter-screen for HIF-2a inhibitor project, confirmation. AID 651589, 2012. MiaPaCa-2 HIF-1a luciferase reporter, desferoxamine, overnight. inhibition, % at 18.8 µM. shares compounds with HIF-2a inh. 1,800 compounds, 72% hits;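 active means mean inhibition of the reporter signal across four replicates at the single tested dose of 50% or more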
* hit, by the source's call; . = not tested or not shown.

SMILES | KKLEB cytotox | iPSC survival up | HIF-2a inh | CF NFkB inh | PPC-1+TRAIL kill | TRAIL sens C8 | CF NFkB conf | HIF-2a inh conf | HIF-1a cs | others
Cn1nnnc1Sc1ncnc2scc(-c3ccc(C#N)cc3)c12 | -48 | -1 | 90* | 77* | . | 10 | 3 | 94* | 107* | Mdm2 MdmX conf=103*
O=C(COC(=O)c1ccc2ncsc2c1)Nc1ccccc1Cl | -2 | -2 | -6 | -3 | . | -11 | . | . | .
CCC1CCCCN1CCCNC(=O)C1CCCN(c2ncnc3c2nc2n3CCCCC2)C1 (configuration not stated) | 6 | 0 | 4 | 10 | . | -5 | . | . | .
Cn1c(Sc2ccc(Br)cc2)c(C=O)c2ccccc21 | -12 | 5 | 30 | 67* | -26 | 17 | 98* | . | . | Mdm2 MdmX conf=87*
CNC(=S)Nc1ccc(-c2nc3ccc(C)cc3s2)cc1 | 0 | -4 | -85 | -75 | 40 | 47 | . | . | .
N#CC(C#N)=C1C=CC=CN1/C(=C\c1ccco1)C(=O)c1ccc(Cl)cc1 | -50 | -1 | 94* | 85* | 20 | -2 | 10 | 98* | 97*
C=CC(=O)Nc1cccc(Oc2ncnc3[nH]cc(-c4cnc5ccccc5c4)c23)c1 | -3 | -2 | 14 | 87* | . | -30 | 79* | . | . | Mdm2 MdmX conf=100*
COc1ccc(-c2cn[nH]c2-c2ccc(OCc3ccccc3)cc2O)cc1 | -14 | 0 | 10 | 70* | 0 | -20 | 89* | . | . | Mdm2 MdmX conf=90*
Cc1ccc(S(=O)(=O)N2c3cc(C)ccc3OCC2C(C)(C)C)cc1 (configuration not stated) | -9 | 17 | 21 | 30 | 2 | 9 | . | . | .
COc1cc(NC(=O)Cn2ncc(Cl)c(Cl)c2=O)c(C)cc1[N+](=O)[O-] | -37 | -1 | 93* | 93* | 19 | 93* | 100* | 98* | 106*
O=[N+]([O-])/C=C1\C=CC=CN1Cc1ccc(Cl)cc1 | 1 | 0 | 4 | -1 | . | -17 | . | . | .
O=C(Nc1ccncc1)c1c(Cl)cccc1Cl | -14 | 7 | 41* | 64* | . | -8 | 71* | 7 | 14
O=CN1CCN(c2c([N+](=O)[O-])c(=O)oc3ccccc23)CC1 | 6 | 0 | 14 | -7 | . | -7 | . | . | .
Cc1cc2occ(CC(=O)N(C)CC(=O)Nc3ccccc3C(F)(F)F)c2cc1C | 9 | 3 | 2 | -30 | . | -12 | . | . | .
Cc1cccc(C)c1NCC(=O)N1CCN(Cc2ccccc2)CC1 | -10 | 0 | 16 | 14 | . | -4 | . | . | .
Cc1cccc(N(Cc2cc(=O)[nH]c3ccccc23)C(=O)CCl)c1 | -26 | 0 | 65* | 72* | . | 84* | 108* | 90* | 104* | Mdm2 MdmX conf=102*
O=C(Nc1nc2ccccc2s1)c1ccccc1 | -19 | -1 | -164 | -19 | 41 | 49 | . | . | .
CN(Cc1ccccc1)c1ccc(N2C(=O)CCCC2=O)cc1[N+](=O)[O-] | 4 | 0 | 2 | -5 | 15 | 5 | . | . | .
Cc1ccc2c(c1)S/C(=C\c1cccc[n+]1C)N2CCO | 1 | 0 | 0 | -2 | . | 10 | . | . | .
COc1ccc(C(=O)/C=C2/C(=O)Nc3ccccc32)cc1 | -5 | -1 | 37 | -16 | . | 20 | . | . | .
CC1=C(C(=O)OCc2ccc3c(c2)OCO3)C(c2cccc([N+](=O)[O-])c2)NC(=O)N1 (configuration not stated) | -12 | 3 | 23 | 74* | 4 | -7 | 68* | . | . | Mdm2 MdmX conf=74*
CC(NC(=O)c1ccccc1Cl)C(=O)N1CCN(Cc2ccc3c(c2)OCO3)CC1 (configuration not stated) | 7 | 0 | 6 | 17 | . | -12 | . | . | .
C[C@H]1CN([C@@H](C)CO)C(=O)Cc2cc(NS(C)(=O)=O)ccc2O[C@@H]1CN(C)Cc1ccc(Cl)c(Cl)c1 | -14 | 5 | 6 | 5 | . | 3 | . | . | .
Cc1ccc(-c2cc(C(=O)N3CCOCC3)c3ccccc3n2)cc1 | 4 | -3 | -57 | -10 | 20 | 16 | . | . | .
O=C(/C=C/c1ccc([N+](=O)[O-])cc1)c1ccccc(=O)c1O | -9 | -1 | 59* | 68* | . | 39 | -88 | 91* | 103*
SMILES | KKLEB cytotox | iPSC survival up | HIF-2a inh | CF NFkB inh | PPC-1+TRAIL kill | TRAIL sens C8 | CF NFkB conf | HIF-2a inh conf | HIF-1a cs | others
C[C@@H]1[C@@H](Sc2ccccc2)CC(=O)O[C@@H]1c1ccc(-c2ccccc2)cc1 | -48 | -3 | 98* | 62* | . | 21 | -74 | 6 | 101* | Mdm2 MdmX conf=103*
CCOC(=O)c1cc([N+](=O)[O-])cc([N+](=O)[O-])c1Sc1ncnc2nc[nH]c12 | -28 | 0 | 83* | 18 | . | 67* | . | 61* | 107*
COc1ccc(-c2cnc3c(NC=O)cc(-c4ccc(C(=O)N5CCOCC5)cc4)cn23)cc1OC | -35 | -2 | 41* | 57* | . | 16 | 63* | 45* | 69*
CC(C)Cc1nc2oc3c(NCc4cccnc4)ncnc3c2c2c1CCC2 | -15 | 0 | 18 | 26 | 7 | 10 | . | . | .
C#CCN(C[C@@H]1[C@@H](OC(=O)NCc2ccc(OC)c(OC)c2)[C@@H](OC(=O)NCc2ccc(OC)c(OC)c2)Cn2c(=O)ccc(=O)n21)S(=O)(=O)c1ccc(C)cc1 | -19 | -2 | 33 | 43 | . | 13 | . | . | .
O=C(NC(=O)c1ccccc1O)c1ccc(C(F)(F)F)cc1 | 4 | -1 | -231 | 28 | 20 | 38 | . | . | .
COc1ccc2[nH]c3c(c2c1)CCN1C(=O)C(CC(=O)NCCC2=CCCCC2)C[C@H](C(=O)N2CCCCC2)[C@@]31CCc1ccccc1 (some centres not stated) | -49 | -1 | 2 | 56* | . | 5 | 81* | . | .
